Laboratory results from PubChem BioAssay AID953 (National Center for Advancing Translational Sciences (NCATS), 2007).
The other results are listed elsewhere or left out. Inconclusive results are not listed. The source made the active and inactive calls. Calls follow the shape of the dose curve; as a rule, active = well fitted curve in the direction sought with a large enough effect; inconclusive = small, poorly fitted or top-dose-only effect, or effect the other way, or another doubt; inactive = no such curve, though single readings can be large or run the other way.

Test: Confirmation Concentration-Response Assay for Agonists of the Thyroid Stimulating Hormone Receptor: Activators of Intracellular cAMP Concentrations in Parental HEK 293
Details: parental HEK293 CNG biosensor, cAMP membrane potential fluorescence; series mostly up to 32.9 µM
Source text: NIH Chemical Genomics Center [NCGC] NIH Molecular Libraries Screening Centers Network [MLSCN] MLSCN Grant: 1 X01 MH080680-01 PI Name: Dr. Marvin Gershengorn NCGC Assay Overview: This cell based assay utilized a cyclic nucleotide gated ion channel (CNG) as a biosensor for cAMP induction. HEK 293 cells stably expressing the modified CNG were purchased from BD biosciences (http://www.atto.com/products/actone/features_benefits.shtml) . Stimulation of cAMP production causes the CNG to open and subsequent membrane depolarization to occur. A fluorescent membrane potential dye (BD biosciences) was utilized to detect cAMP stimulation in cells. The cells were maintained in DMEM medium (Invitrogen) containing 10 % FBS (Hyclone), 100 units/ml Penicillin, 100 ug/ml Streptomycin (Invitrogen), and 250 ug/ml Geneticin (Invitrogen) and 1 ug/ml Puromycin (Invitrogen) at 37C in 5% CO2. […]
NCGC Assay Protocol Summary: High Throughput Screening. […] 23 nl/well compound or control was then added to the assay plates, which were incubated for additional 30 min before reading a Envision fluorescence plate reader (Perkin Elmer) in bottom-read mode for fluorescence intensity (emission at 590 nm). Keywords: cAMP, CNG Ion Channel, quantitative high throughput screening, qHTS, HTS, probe identification, CNG, cAMP, cyclic nucleotide gated ion channel PubChem

SMILES: CCOC(=O)C1=C(C)OC(N)=C(C(=O)OC)C12C(=O)Nc1ccc(Br)cc12 (configuration not stated)
- outcome: inactive

SMILES: C=CCN1C(=O)C2(C(C(=O)OCC)=C(N)Oc3c2c(=O)oc2ccccc32)c2ccccc21 (configuration not stated)
- outcome: inactive
